Compound activity from PubChem.
HPGD inh: qHTS Assay for Inhibitors of HPGD (15-Hydroxyprostaglandin Dehydrogenase); purified HPGD, NADH fluorescence kinetic, PGE2 substrate; Potency, µM, inactives show at the top dose activity change, negative = inhibition, usual class: inhibitors; actives 4.3% (n = 150,000); AID 894, 2007; further: potency means the concentration at half of the fitted maximal effect
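20 nM HPGD preincubated 15 min at room temperature with compound in 50 mM Tris-HCl pH 8, 0.01% Tween 20. Started with 1 mM NAD+ and 30 uM prostaglandin E2; NADH fluorescence (360/450 nm) read 5 times over 30-s intervals, last minus first.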
PNC inhibitor: High Content Assay for Compounds that inhibit the Assembly of the Perinucleolar Compartment. AID 2417, 2010. actives 3.1% (n = 140,000). PC3M PTB-GFP, PNC prevalence imaging, 16 h; hits give low values. activity change (PNC), negative = inhibition, % at 10 µM;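 active means readout at or below -70, meaning at least 70% loss of cells showing the perinucleolar compartment, a nuclear body marking cancer cells; inconclusive means readout between -30 and a set limit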;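 further: plate controls were DMSO wells for no effect and camptothecin positive control wells for full effect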
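Read-out is percentage of cells bearing a perinucleolar compartment, from automated 20x imaging of fixed, Hoechst-stained PC3M PTB-GFP cells. Cells were seeded 4 h, then exposed 16 h to compound (23 nl of library stock) in duplicate plates.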
ALDH1A1 block: qHTS Assay for Inhibitors of Aldehyde Dehydrogenase 1 (ALDH1A1). Purified ALDH1A1, NADH fluorescence, propionaldehyde substrate. Potency, µM (series often up to 75.3 µM), without a hit: at the top dose activity, negative = inhibition, usual class: inhibitors. actives 7.3% (n = 220,000). AID 1030, 2008;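 further: potency means the concentration at half of the fitted maximal effect; plate controls were no enzyme wells and a reference inhibitor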
ALOX12 inhib: qHTS Assay for Inhibitors of 12-hLO (12-human lipoxygenase). Potency, µM (top dose mostly 57.1 µM), without a hit: top-dose activity change, negative = inhibition, most hits filed as inhibitors. actives 0.12% (n = 150,000). purified 12-hLO, xylenol orange hydroperoxide absorbance. Polyunsaturated fatty acid lipoxygenase ALOX12 (Homo sapiens), P18054; active means well fitted inhibition curve with a large enough effect; inconclusive means small, poorly fitted or top-dose-only effect; further: potency means the concentration at half of the fitted maximal effect; nearly all actives have a fitted effect of over 55% in size
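150 nM 12hLO, 25 mM Hepes pH 7.0 + 0.01% Triton X-100; cpd preinc 15 min RT; 40 uM arachidonic acid, 30 min RT; Fe-XO 30 min; A573/A405 ratio as read-out.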
Lamin A splicing: qHTS Assay for Modulators of Lamin A Splicing | Potency, µM (doses to about 46.1 µM), for inactives: at the highest dose ratio change, negative = inhibition, most hits filed as inhibitors | HeLa LMNA splicing GFP/RFP minigene ratio, 48 h | actives 0.01% (n = 200,000); active means well fitted inhibition curve with a large enough effect in the signal ratio, with a control signal flat, not every such curve was filed as active; inconclusive means small, poorly fitted or top-dose-only effect, or effect the other way, or a change in a side signal; the % refers to the signal ratio; further: potency means the concentration at half of the fitted maximal effect
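S3 HeLa cells stably expressing lamin A-EGFP splicing minigene plus DsRed2, 600 cells/well, 48 h compound exposure at 37C. Laser-scanning cytometry; analysed as GFP (500-530 nm)/RFP (575-640 nm) total intensity ratio; 0.5% DMSO vehicle.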
An asterisk follows results filed as active; [ ] = remark or other dose. Most compounds without a hit are left out; they make up all but 10% or so of the library. Unless noted, the call rests on the fitted dose curve; in most records, active means well fitted inhibition curve with a large enough effect (not every such curve was filed as active); inconclusive means small, poorly fitted or top-dose-only effect, or another doubt; inactive means no such curve, though single readings can be large or run the other way. Unless noted, on the % scale 0 is the no-effect control and ±100 the full control effect.

CCc1ccc(NC(=O)CSc2nc3ncccc3[nH]2)cc1 was read as Lamin A splicing 6%[46 µM].
Screening CC(/C=N/NC(=O)Cn1cnc2c1c(=O)n(C)c(=O)n2C)=C\c1ccco1 returned ALDH1A1 block 22µM*.
For CCOC(=O)Cn1nnnc1CN(Cc1cccs1)Cc1cc2cc(C)ccc2[nH]c1=O the results were HPGD inh -3%, PNC inhibitor inconclusive, ALDH1A1 block 16µM*, ALOX12 inhib -9% and Lamin A splicing -7%.
`Cc1nn(-c2ccccc2)c2c1N(CC(=O)N1CCN(c3ccc(F)cc3)CC1)C(=O)CS2` gave Lamin A splicing 7%[46 µM].
CC(O)C(=O)O (centres undefined) was read as HPGD inh -3%, ALDH1A1 block -1%, ALOX12 inhib 0% and Lamin A splicing inconclusive.
Screening CC(CCc1ccccc1)NC(=O)c1ccco1 (centres undefined) returned HPGD inh -17%, PNC inhibitor 21, ALDH1A1 block 0%, ALOX12 inhib 6% and Lamin A splicing -7%.
Cc1oc(/N=C/c2ccccc2O)c(C#N)c1C was read as HPGD inh -20%, PNC inhibitor -25, ALDH1A1 block inconclusive, ALOX12 inhib -13% and Lamin A splicing inconclusive.
`Cc1ccc(-c2c[nH]c(=S)n2-c2ccccc2F)cc1` gave ALDH1A1 block 2µM*.
For CCC(=O)O[C@@]1(C(=O)CCl)[C@@H](C)C[C@@H]2[C@H]3CCC4=CC(=O)C=C[C@@]4(C)[C@]3(F)[C@@H](O)C[C@@]21C the results were HPGD inh -2%, ALDH1A1 block 11%[20.9 µM], ALOX12 inhib -1%[25.6 µM] and Lamin A splicing inconclusive.
CN(C)CCCn1c(SCC(=O)Nc2sc3c(c2C#N)CCCC3)nnc1-c1ccncc1 was read as HPGD inh 6%, PNC inhibitor 28, ALDH1A1 block 7.1µM*, ALOX12 inhib -8% and Lamin A splicing -9%.
COc1ccc(NC(=O)CN2CCN(c3ccccc3Cl)CC2)cc1 was read as HPGD inh -5%, PNC inhibitor -100*, ALDH1A1 block inconclusive, ALOX12 inhib 9% and Lamin A splicing -12%.
For CCOC(=O)C1CCN(Cc2nc3ccccc3c(=O)n2-c2ccc(F)cc2)CC1 the results were HPGD inh -13%, PNC inhibitor 0, ALDH1A1 block 11%, ALOX12 inhib 1% and Lamin A splicing 9%.
For O=C(N/N=C/c1cccs1)c1cc(-c2cccc3ccccc23)n[nH]1 the results were HPGD inh 25µM*, PNC inhibitor 13, ALDH1A1 block -1%, ALOX12 inhib -3% and Lamin A splicing inconclusive.
`CCOC(=O)C1(C)/C(=N/Nc2ccccc2Cl)C(=O)C(=O)N1c1ccccc1` (centres undefined) gave HPGD inh 40µM*, PNC inhibitor -24, ALDH1A1 block 0.22µM*, ALOX12 inhib inconclusive and Lamin A splicing -20%.
Cc1ccc(-c2csc(Nc3ccc(S(N)(=O)=O)cc3)n2)o1 was read as ALDH1A1 block 2.2µM* and Lamin A splicing 30%[46 µM].
`CC(C)=NOc1cc(NC(=O)CCl)cc([N+](=O)[O-])c1` gave HPGD inh -10%, PNC inhibitor 20, ALDH1A1 block 0.18µM*, ALOX12 inhib -2% and Lamin A splicing inconclusive.
`COc1ccc(/C=N/NC(=O)Cn2nc([N+](=O)[O-])cc2C)c(OC)c1OC` gave ALDH1A1 block -3%.
For Cc1ccc2sc(N(Cc3cccnc3)C(=O)CCOc3ccccc3)nc2c1C the results were Lamin A splicing 2%[46 µM].
Screening Cc1cc(OCC(=O)c2ccc(Br)cc2)ccc1N1C(=O)CCC1=O returned HPGD inh 14µM*, PNC inhibitor -4, ALDH1A1 block inconclusive, ALOX12 inhib -2% and Lamin A splicing 8%.
